Test results from PubChem BioAssay (NCI).
About 79,000 compounds went through this panel and 15% of them were active in at least one assay; those are over-represented in the sample as a whole. A number with no mark means an inactive call. Activity calls are given as the source filed them. No stated cut-off is given here; in the data, active means growth inhibition above about 70%; inactive means the rest.

Assay: NCI Yeast Anticancer Drug Screen. Data for the mec2-1 strain (AID 157)
Settings: S. cerevisiae mec2-1 strain, at 50.0 µM (retest, dose inferred, filed as 5.0), stronger effect = higher value
How it was run: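 Mutant yeast (mec2-1) grown with compound; growth inhibition relative to vehicle control reported.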

| SMILES | growth inhibition |
| --- | --- |
| Oc1ccc(/C=N/NC(=S)Nc2ccccc2)nc1 | 60% |
| CN(C)COC(=S)SCN(C)C | 99% (active) |
| Cc1cc2cc3c(c(C(=O)O)c2o1)C(=O)c1ccc2ccccc2c1C3 | 99% (active) |
| O=C1CC(=S)NC(=S)N1 | -1% |
| O=[N+]([O-])c1cc(I)c(O)c(/C=N/NS(=O)(=O)c2ccc(Cl)cc2)c1 | 1% |
| CCC1CCC(CC)C1=O (stereo unspecified) | -1% |
| Cc1cc(O)c2c(c1)C(=O)c1c(c(O)cc(O)c1-c1c(O)cc(O)c3c1C(=O)c1cc(C)cc(O)c1C3=O)C2=O | 70% (active) |
| CCC(=O)Sc1ccccc1C(=O)Nc1ccc(Cl)cc1 | 64% |
| COc1cccc(CC2N(S(=O)(=O)c3ccc(C)cc3)CCC23C(=O)Nc2ccccc23)c1OC (stereo unspecified) | 96% (active) |
| Cc1occc1C(=S)Nc1ccc(Cl)c(C(=O)OCC(C)C)c1 | 45% |
| CCOC(=O)c1ccc([N+](=O)[O-])o1 | 11% |
| Nc1ccc(S(=O)(=O)O)c2cccc(S(=O)(=O)O)c12 | 0% |
| Cn1c2ccccc2c2nnc(N/N=C/c3ccccn3)nc21 | 97% (active) |
| C#CC(NCCC(C)CC(C)(C)C)C(C)C (stereo unspecified) | -31% |
| C/C(=N/Nc1ccccc1)C(=O)O | 88% (active) |
| CCCCCCCCCCCCCCOC(=O)C(N)Cc1ccc(O)cc1 (stereo unspecified) | 98% (active) |
| O=C(Nc1ccc(S(=O)(=O)NC2CCCCC2)cc1)OCc1ccccc1 | 26% |
| NC1CCCCC1N.O=S(=O)([O-])CCCN1CCN(CCO)CC1.O=S(=O)([O-])CCCN1CCN(CCO)CC1.[Pt+4] | 99% (active) |
| CCCCCCCNc1ccc2c(cc1=O)C(NC(C)=O)CCc1cc(OC)c(OC)c(OC)c1-2 (stereo unspecified) | 98% (active) |
| Cc1ccc(NC(=O)c2cc3ccccc3c(N=Nc3cc(S(=O)(=O)O)ccc3O)c2O)c(C)c1 | 84% (active) |
| O=C(O)/C(Cl)=C(\Cl)C(=O)Nc1cccc(C(F)(F)F)c1 | 100% (active) |

Same assay, conditions: S. cerevisiae mec2-1 strain, at 50.0 µM, stronger effect = higher value

| SMILES | growth inhibition |
| --- | --- |
| CCCNC(=O)OCc1ccc(NCCN(CC)CC)c2c(=O)c3ccccc3sc12 | -24% |
| COc1cc(C(c2cc3c(cc2O)OCO3)N2CCCCC2)cc(OC)c1OC (stereo unspecified) | 34.6% |
| Cc1cc2c(cc1Cl)Sc1nnc(C)n1S2(=O)=O | 71% (active) |
| O=C(Oc1cccc2cccnc12)c1ccccc1 | 97% (active) |
| CCCCCCN(CCCCCC)CCC(=O)c1ccc2cc(Br)c3ccccc3c2c1 | 98.6% (active) |
| Cc1c2cc(Cl)ccc2cc2c1ccc1ccccc12 | 98.8% (active) |
| O=C1OC(CCCl)(c2ccccc2)CC1CN1CCOCC1 (stereo unspecified) | 57.9% |
| CCOC(=N)CCCSSc1ccc(N=[N+]=[N-])cc1 | 99.2% (active) |
| Cc1[nH]c2ccccc2c1/C=C1\C(=O)C2CCC1C2 (stereo unspecified) | 34.6% |
| O=C(O)c1ccc2c3c(ncnc13)-c1ccccc1C2=O | 45% |
| CCNCCNc1cc(O)c2c(c1O)C(=O)c1ccccc1C2=O | 84.9% (active) |
| Nc1nc(N)c2nc(CNc3ccc(C(=O)NC(CCC(=O)O)C(=O)O)cc3)cnc2n1 (stereo unspecified) | 97.8% (active) |
| COc1ccccc1OC(=O)Oc1ccccc1OC | -11.1% |
| NNC(=O)c1c(SCc2ccccc2)nc2c3ccccc3ccn12 | 35% |
| N#CC1Oc2ccccc2N1C(=O)c1ccccc1 (stereo unspecified) | 54.1% |
| O=C1C2=Cc3ccccc3CCN2c2ccccc21 | 90.7% (active) |
| Cc1cc([N+](=O)[O-])cc(Cl)c1O | 88.3% (active) |
| Cc1c(Cl)cccc1N=NC(=O)NNc1cccc(Cl)c1C | 82.1% (active) |
| CCC[CH2][Sn]1([CH2]CCC)[O]C(=O)CN=Cc2c(ccc3ccccc23)[O]1 | 94% (active) |
| Oc1ccc(/C=N/NC(=S)Nc2ccccc2)nc1 | 86.8% (active) |

| SMILES | growth inhibition |
| --- | --- |
| CN(C)COC(=S)SCN(C)C | 54.1% |
| Cc1cc2cc3c(c(C(=O)O)c2o1)C(=O)c1ccc2ccccc2c1C3 | 99.5% (active) |
| O=C1CC(=S)NC(=S)N1 | -1.7% |
| O=[N+]([O-])c1cc(I)c(O)c(/C=N/NS(=O)(=O)c2ccc(Cl)cc2)c1 | 75.1% (active) |
| CCC1CCC(CC)C1=O (stereo unspecified) | 93.9% (active) |
| Cc1cc(O)c2c(c1)C(=O)c1c(c(O)cc(O)c1-c1c(O)cc(O)c3c1C(=O)c1cc(C)cc(O)c1C3=O)C2=O | 70.3% (active) |
| CCC(=O)Sc1ccccc1C(=O)Nc1ccc(Cl)cc1 | 92.9% (active) |
| COc1cccc(CC2N(S(=O)(=O)c3ccc(C)cc3)CCC23C(=O)Nc2ccccc23)c1OC (stereo unspecified) | 69.4% |
| Cc1occc1C(=S)Nc1ccc(Cl)c(C(=O)OCC(C)C)c1 | 55.1% |
| CCOC(=O)c1ccc([N+](=O)[O-])o1 | 53.1% |
| Nc1ccc(S(=O)(=O)O)c2cccc(S(=O)(=O)O)c12 | 7.4% |
| Cn1c2ccccc2c2nnc(N/N=C/c3ccccn3)nc21 | 96.5% (active) |
| C#CC(NCCC(C)CC(C)(C)C)C(C)C (stereo unspecified) | 36.2% |
| C/C(=N/Nc1ccccc1)C(=O)O | 97.8% (active) |
| CCCCCCCCCCCCCCOC(=O)C(N)Cc1ccc(O)cc1 (stereo unspecified) | 99.2% (active) |
| O=C(Nc1ccc(S(=O)(=O)NC2CCCCC2)cc1)OCc1ccccc1 | 9.85% |
| NC1CCCCC1N.O=S(=O)([O-])CCCN1CCN(CCO)CC1.O=S(=O)([O-])CCCN1CCN(CCO)CC1.[Pt+4] | -9.95% |
| CCCCCCCNc1ccc2c(cc1=O)C(NC(C)=O)CCc1cc(OC)c(OC)c(OC)c1-2 (stereo unspecified) | 16.8% |
| Cc1ccc(NC(=O)c2cc3ccccc3c(N=Nc3cc(S(=O)(=O)O)ccc3O)c2O)c(C)c1 | 52.3% |
| O=C(O)/C(Cl)=C(\Cl)C(=O)Nc1cccc(C(F)(F)F)c1 | 99.7% (active) |
